In PubChem BioAssay AID1347147 (National Center for Advancing Translational Sciences (NCATS), 2019):
Results filed as inconclusive are left out. A call without a number means that no potency is given here. Activity calls are given as the source filed them. The call rests on the fitted dose curve; in most records, active means well fitted inhibition curve with a large enough effect; inconclusive means small, poorly fitted or top-dose-only effect; inactive means no such curve, though single readings can be large or run the other way.
Potency means the concentration at half of the fitted maximal effect.

These compounds were tested against N-terminal Xaa-Pro-Lys N-methyltransferase 1 (Homo sapiens) (UniProt Q9BV86) (assay: qHTS Assay for Inhibitors of N-terminal methyltransferase 1 (NTMT1): MTaseGlo Confirmatory Screen, Round 2). Conditions: NTMT1 enzyme, MTase-Glo SAH luminescence; series mostly up to 57.4 µM.
N-terminal Xaa-Pro-Lys N-methyltransferase 1 (Homo sapiens), sequence (Q9BV86 whole entry, looked up): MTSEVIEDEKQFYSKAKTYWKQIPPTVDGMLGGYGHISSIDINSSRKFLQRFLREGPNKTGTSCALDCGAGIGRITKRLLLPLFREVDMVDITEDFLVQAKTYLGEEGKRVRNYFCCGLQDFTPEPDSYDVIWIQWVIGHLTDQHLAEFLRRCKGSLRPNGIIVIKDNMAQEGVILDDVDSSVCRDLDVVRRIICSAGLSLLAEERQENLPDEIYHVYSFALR
Text: Assay Submitter (PI): Rong Huang Ph.D, Purdue University, West Lafayette, IN 47907
The N-terminal methytransferase 1 is the first methyltransferase that methylates protein alpha-N-amines and plays an important role in regulating cell mitosis, chromatin interactions and DNA repair. It is observed to be over-expressed in various cancer patient tissues like malignant melanoma and colorectal cancer tissues. Knockdown of NTMT1 in cancer cells causes cell mitotic defects and enhances sensitivity to DNA damaging chemotherapeutics. […] These critical cellular processes in which NTMT1 is implicated, coupled with emerging links to cellular dysfunction, strengthen the inference that NTMT1 is a compelling novel anticancer target. Progress have been made in understanding the molecular properties of NTMT1 and the biological consequences of protein alpha-N-terminal methylation, but there are no specific small molecule probes available for NTMT1 to fully characterize its MTase activity. To address this unmet need, a panel of assay is created and established to enable quantitative high-throughput screening (qHTS) for novel, potent, and selective small molecule NTMT1 inhibitors. Two orthogonal qHTS that use different reagents (ThioGlo vs. MTaseGlo) are developed for primary robotic screening against the NCATS chemical library of more than 400,000 small molecules. Identified inhibitors are reacquired, validated, and further characterized.
MTaseGlo Assay is a luminescence screen that measure the activity of methyltransferases based on the reaction product S-adenosyl homocysteine (SAH). The substrate SAM is converted to SAH upon enzyme activation. MTase-Glo reagent and detection solution convert SAH to ATP and measure the light from the luciferase reaction.
Early Translation Branch (ETB)
National Center for Advancing Translational Sciences (NCATS)
National Institute of Health (NIH)
NTMT1 enzyme, substrate SPKRIA, control peptide RCC1-6 is provided by the Huang laboratory.
In brief, 3 µL of enzyme mixture (final concentrations of 125 nM and 100 µM for NTMT1 and SAM, respectively) into all wells of a 1,536-well solid-bottom white plate (Greiner Bio One, Monroe, NC). 23 nL of DMSO or Ac-RCC1-10 (final concentration range 234 nM to 143 microM) was transferred via Wako Pin-tool (Wako Automation, Richmond, VA) and incubated (RT) for ~15 minutes. Next, 1 µL of substrate (final concentration 1 µM) or buffer was dispensed, and the reaction proceeded for 30 minutes (RT, protected from light) followed by a 1 microL addition of [5X] MTase-Glo Reagent(R). Samples were incubated (RT, protected from light) for 30 minutes to allow for SAH to be converted to ADP, followed by a 5 microL addition of [1X] MTase-Glo Detection Solution(R) to allow for ADP to be converted to ATP, which was then detected with a luciferase reaction. Samples were centrifuged for 15 seconds at 1,000 RPM's, followed by a RT incubation for 30 minutes. Plates were then read using Luminescence optics on a ViewLux detector. Data were normalized to no-enzyme (0% activity) and no-inhibitor (DMSO; 100%) controls, and the resulting percent inhibition data were fitted to a 4-parameter Hill equation using Graphpad Prism.
With N#C/C(=C\c1ccc(O)c(O)c1)C(=O)Nc1ccccc1 the Potency was “inactive”.
For COc1cc2c(NC3CCN(C(C)C)CC3)nc(N3CCC(F)(F)CC3)nc2cc1OCCCN1CCCCC1, the Potency was “inactive”.
For Brc1c(NC2=NCCN2)ccc2nccnc12, the Potency was “inactive”.
For Nc1ccnc2c1ncn2[C@@H]1O[C@H](CO)[C@@H](O)[C@H]1O, the Potency was 10 µM (active).
In the case of Cc1cc(C)c(CNC(=O)c2cc(-c3ccc(CN4CCOCC4)cc3)cc3c2cnn3C2CCCC2)c(=O)[nH]1, the Potency was “inactive”.
In the case of CN(C)C(=O)/N=N/C(=O)N(C)C, the Potency was “inactive”.
For COc1cc2nc(N3CCCN(C)CC3)nc(NC3CCNCC3)c2cc1OC, the Potency was “inactive”.
In the case of OCC1OC(n2cnc3c(NO)ncnc32)C(O)C1O (stereo not given), the Potency was “inactive”.
With Cc1[nH]c(=O)c(C#N)cc1-c1ccc2nccn2c1 the Potency was “inactive”.
In the case of N[C@@H](Cc1ccc(O)c(O)c1)C(=O)O, the Potency was “inactive”.
For C=CCN1CCc2cc(O)c(O)cc2[C@H](c2ccccc2)C1, the Potency was “inactive”.
In the case of CC(C)COCC(CN(Cc1ccccc1)c1ccccc1)N1CCCC1 (stereo not given), the Potency was “inactive”.
For CC(Cc1ccc(O)c(O)c1)C(C)Cc1ccc(O)c(O)c1 (stereo not given), the Potency was 35.5 µM (active).
For C[C@H](Cc1ccc(O)c(O)c1)[C@@H](C)Cc1ccc(O)c(O)c1, the Potency was 15.8 µM (active).
With OCCN1CCN(CC/C=C2/c3ccccc3Sc3ccc(C(F)(F)F)cc32)CC1 the Potency was “inactive”.
For NS(=O)(=O)c1cccc2c1c([N+](=O)[O-])cc1nc(O)c(O)nc12, the Potency was “inactive”.
With COc1cc2nc(N3CCCN(C)CC3)nc(N3CCN(C)CC3)c2cc1OC the Potency was “inactive”.
With Oc1ccc(C2CNCc3sccc32)cc1O (stereo not given) the Potency was “inactive”.
In the case of CC(=O)/C=C1\C(=O)N(C)c2ccccc21, the Potency was “inactive”.
CNC(=O)c1cnn(-c2nc(N)c3ncn([C@@H]4O[C@H](CO)[C@@H](O)[C@H]4O)c3n2)c1 was tested, and the Potency was “inactive”.
NC[C@@H]1O[C@H](c2ccccc2)Cc2c1ccc(O)c2O was tested, and the Potency was “inactive”.
In the case of CCN(CC)C(C)CN1c2ccccc2Sc2ccccc21 (stereo not given), the Potency was “inactive”.
For Oc1ccc2ccccc2c1SSc1c(O)ccc2ccccc12, the Potency was “inactive”.
C=CCN1CCc2c(cc(O)c(O)c2Br)[C@@H](c2ccccc2)C1 was tested, and the Potency was “inactive”.
With CN1Cc2c(N)cccc2C(c2ccccc2)C1 (stereo not given) the Potency was “inactive”.
For Nc1nc(=S)c2ncn([C@H]3O[C@@H](CO)[C@@H](O)[C@@H]3O)c2[nH]1, the Potency was “inactive”.
For CC(C)(C)c1ccc(S(=O)(=O)/C=C\C#N)cc1, the Potency was “inactive”.
With Nc1c(S(=O)(=O)O)cc(Nc2ccc(Nc3nc(Cl)nc(Nc4ccc(S(=O)(=O)O)cc4)n3)c(S(=O)(=O)O)c2)c2c1C(=O)c1ccccc1C2=O the Potency was 31.6 µM (active).
For COc1ccc(/C=C2\COc3ccc(C)cc3C2=O)cc1O, the Potency was “inactive”.
With Oc1ccc(Cn2cc[nH]c2=S)cc1 the Potency was “inactive”.
For Cc1cc2c(cc1Cl)N(C(=O)Nc1ccc(Oc3cccnc3C)nc1)CC2, the Potency was “inactive”.
For CC(C)NCC(O)c1ccc(O)c(O)c1 (stereo not given), the Potency was “inactive”.
In the case of CC(C)NC[C@H](O)c1ccc(O)c(O)c1, the Potency was “inactive”.
In the case of CC(C)NC[C@@H](O)c1ccc(O)c(O)c1, the Potency was “inactive”.
With CCOC(=O)c1cnc2c(cnn2CC)c1NN=C(C)C the Potency was “inactive”.
With O=C1c2c(O)ccc(O)c2C(=O)c2c(NCCNCCO)ccc(NCCNCCO)c21 the Potency was 31.6 µM (active).
With NCCc1ccc(O)c(O)c1 the Potency was “inactive”.
With Cn1ncc(S(=O)(=O)Cc2ccccc2)c(Br)c1=O the Potency was “inactive”.
For C#CCN(C)CCCOc1ccc(Cl)cc1Cl, the Potency was “inactive”.
For CCN(CC)C(=S)SSC(=S)N(CC)CC, the Potency was “inactive”.
